Assay results: PubChem BioAssay (Tox21)
Results filed as inconclusive are left out. A number with no mark means an inactive call. Active and inactive are the calls of the source. Calls follow the shape of the dose curve; as a rule, active = well fitted activation curve with a large enough effect in the repeat runs; inconclusive = weak or mixed curves; inactive = no such curve, though single readings can be large or run the other way.

assay: qHTS assay for small molecules that induce genotoxicity in human embryonic kidney cells expressing luciferase-tagged ATAD5 (AID 651632); settings: HEK293T ATAD5-luciferase induction, 16 h; series mostly up to 83.3 µM; activation: at the top concentration; also: nearly all actives have a fitted effect of over 15% in size
From the text: U.S. Tox21 Program National Center for Advancing Translational Sciences [NCATS] NIH Chemical Genomics Center [NCGC] U.S. Environmental Protection Agency [EPA] National Institutes of Environmental Health Sciences [NIEHS] National Toxicology Program [NTP] U.S. Food and Drug Administration [FDA] Tox21 Assay Overview: As cancer cells divide rapidly and during every cell division they need to duplicate their genome by DNA replication. The failure to do so results in the cancer cell death. Based on this concept, many chemotherapeutic agents were developed but have limitations such as low efficacy and severe side effects etc. A new cell based assay was developed to find the compounds that effectively block DNA replication either by directly damaging DNA or by inhibiting other cellular mechanisms. Enhanced Level of Genome Instability Gene 1 (ELG1; human ATAD5) protein levels increase in response to various types of DNA damage. Using a luciferase reporter-gene tagged with ATAD5, a cell-based assay [developed by Kyungjae Myung, NHGRI, NIH] was used to measure the induction of ATAD5 in human embryonic kidney cells (HEK293T). So, increase in luciferase activity can be used to identify the compounds that cause genetic stress.
Tox21 Assay Protocol Summary: For genotoxicity screening, 2,000 cells in 5 uL/well were dispensed into white, solid-bottom 1536-well plates using a Multidrop Combi (Thermo Scientific) dispenser. Following transfer of 23 nL compound or DMSO vehicle by a pin tool, the plates were incubated 16 hr at 37C and 5% CO2. 5 ul Amplite (AAT Bioquest, Inc.) was then added to each plate and following 30 min incubation at room temperature, luciferase activity was quantified on a ViewLux CCD-based plate reader.
% is scaled to controls: 0 for no effect and ±100 for the full control effect.

| Compound | activation | Potency |
| --- | --- | --- |
| CC(=O)CC(=O)c1ccccc1 | 4.42% [at 95.3 µM] |  |
| OC(CCN1CCCCC1)(c1ccccc1)C1CCCCC1 (stereo not given) | -1.79% |  |
| CCCCCCCCCCCCCCCBr | 3.49% |  |
| C1CCC2OC2C1 (stereo not given) | 3.96% [at 95.3 µM] |  |
| CC1=CCC(C(C)C)C=C1 (stereo not given) | -1.09% |  |
| O=C(c1ccccc1)c1ccc2n1CCC2C(=O)O (stereo not given) |  | inactive |
| O=c1c2ccccc2nnn1CCl | 2.81% |  |
| CC(O)C1CCCCC1 (stereo not given) | -0.568% |  |
| COc1ccc(OC)c(OC)c1 | 2.23% |  |
| CCCCCOC(=O)COc1cc(N2C(=O)C3=C(CCCC3)C2=O)c(F)cc1Cl | 1.41% |  |
| O=C(O)Cn1c(C(=O)Nc2nc(-c3ccccc3Cl)cs2)cc2ccccc21 | 5.59% |  |
| CC(=O)c1ccc2c(c1)[C@H](NC(=O)c1ccc(F)cc1)[C@@H](O)C(C)(C)O2 | 1.78% |  |
| NCc1ccccc1 | -0.484% |  |
| CCCCCc1ccc(N)cc1 | 2.99% |  |
| CC(C)(C)c1cc(CO)cc(C(C)(C)C)c1O | -6.89% [at 95.3 µM] |  |
| CC(=O)/C=C/C1C(C)=CCCC1(C)C (stereo not given) | -0.721% |  |
| CCCc1ccccc1 | 4.51% |  |
| CCCC[C@H]1CN(CC2CCOCC2)C(=O)OC12CCN(C1(C)CCN(C(=O)c3c(C)ncnc3C)CC1)CC2 | 1.19% |  |
| CC(C)(C)c1cc(CCC(=O)OCC(COC(=O)CCc2cc(C(C)(C)C)c(O)c(C(C)(C)C)c2)(COC(=O)CCc2cc(C(C)(C)C)c(O)c(C(C)(C)C)c2)COC(=O)CCc2cc(C(C)(C)C)c(O)c(C(C)(C)C)c2)cc(C(C)(C)C)c1O | 2.27% [at 39.1 µM] |  |
| CCCCOc1ccc(CC(=O)NO)cc1 | 2.55% [at 39.1 µM] |  |

| Compound | activation | Potency |
| --- | --- | --- |
| O=CNc1ccccc1 | -3.14% [at 95.3 µM] |  |
| N#CCc1cccc(C(F)(F)F)c1 | -0.304% |  |
| Cc1cc(C)c(S(=O)(=O)O)cc1N=Nc1cc(S(=O)(=O)O)c2ccccc2c1O | -1.9% |  |
| CC(=O)c1c(C)c([N+](=O)[O-])c(C(C)(C)C)c([N+](=O)[O-])c1C | -6.17% |  |
| CCN(CC)CCNC(C(=O)OCCC(C)C)c1ccccc1 (stereo not given) | -3.92% |  |
| CC(=O)OC/C=C/c1ccccc1 | 0.71% |  |
| Cc1cccc(OCCOc2cccc(C)c2)c1 | 2.71% [at 95.3 µM] |  |
| O=C(NN1CCCC1)NS(=O)(=O)c1ccc(Cl)cc1 | 3.64% |  |
| CCCCCCCCN(C)C | -0.375% |  |
| CC(C)c1ccccc1C(C)C | 2.95% |  |
| Cc1occc1S | -3.02% |  |
| CN1CCC(=C2c3ccccc3C=Cc3ccccc32)CC1 | -7.27% |  |
| COc1ccc(C(C)=O)cc1 | -1.28% [at 95.3 µM] |  |
| CCCCc1cc2ccccc2c(OCCN(C)C)n1 | -3.99% [at 39.1 µM] |  |
| N#CCCNCCC#N | 3.64% [at 95.3 µM] |  |
| C1=Cc2ccccc2C1 | -0.976% |  |
| C[C@H](CCC(=O)O)[C@H]1CC[C@H]2[C@@H]3[C@H](O)C[C@@H]4C[C@H](O)CC[C@]4(C)[C@H]3CC[C@]12C |  | inactive |
| C=CC(C)(CCC=C(C)C)OC(=O)c1ccccc1 (stereo not given) | -0.248% |  |
| COCCCCCCCCOCCC[Si](C)(O[Si](C)(C)C)O[Si](C)(C)C | -7.74% |  |
| COc1ccccc1OC(=O)Oc1ccccc1OC | -2.56% |  |
